Measurements reported in PubChem BioAssay (NCATS).
Records with an inconclusive call do not appear. A number with no mark means an inactive call. The source made the active and inactive calls. Calls follow the shape of the dose curve; as a rule, active = well fitted inhibition curve with a large enough effect; inconclusive = small, poorly fitted or top-dose-only effect; inactive = flat fitted curve, though single readings scatter.

The compounds below were run against Calcium and integrin-binding protein 1 (Homo sapiens) (UniProt Q99828) (assay: Primary qHTS for Identification of Calcium Integrin Binding Protein 1 (CIB1) Competitor (AID 1508620;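 also: GST tagged CIB1 binding a fluorescein labelled alphaIIb integrin peptide tracer; top concentration of the series differs between compounds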)). Details: CIB1-GST / FITC-alphaIIb peptide fluorescence polarization; series mostly up to 57.7 µM; activity change, negative = inhibition: at the top concentration.
Sequence of Calcium and integrin-binding protein 1 (Homo sapiens) (Q99828 whole entry, looked up): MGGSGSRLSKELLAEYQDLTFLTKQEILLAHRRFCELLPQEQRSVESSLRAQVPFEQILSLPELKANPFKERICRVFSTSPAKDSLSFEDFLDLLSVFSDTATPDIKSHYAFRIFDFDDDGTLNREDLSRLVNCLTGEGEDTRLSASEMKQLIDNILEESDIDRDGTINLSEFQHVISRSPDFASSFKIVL
Method in brief: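 CIB1-GST (1 uM final) and compound incubated 15 min at room temperature before adding FITC-alphaIIb peptide tracer (100 nM final). Competition for binding read by fluorescence polarization (ex 480, em 540) after another 15 min at room temperature.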
% is scaled to controls: 0 for no effect and ±100 for the full control effect.

Compound | outcome | activity change, negative = inhibition
Oc1c(Cl)cc(Cl)c2cccnc12 | inactive | –
COc1c(N2CCNC(C)C2)c(F)cc2c(=O)c(C(=O)O)cn(C3CC3)c12 (configuration not stated) | inactive | –
Cc1onc(-c2ccccc2Cl)c1C(=O)N[C@@H]1C(=O)N2[C@@H]1SC(C)(C)[C@@H]2C(=O)O | inactive | –
COc1cc2ncnc(Nc3cccc(Cl)c3)c2cc1OC | inactive | –
CCN1CCCC1CNC(=O)c1cc(S(N)(=O)=O)ccc1OC (configuration not stated) | – | -2%
CCOc1cc(N)c(Cl)cc1C(=O)NCC1CN(Cc2ccc(F)cc2)CCO1 (configuration not stated) | inactive | –
C[C@]12C=CC(=O)C=C1CC[C@@H]1[C@@H]2C(=O)C[C@@]2(C)[C@H]1CC[C@]2(O)C(=O)CO | inactive | –
CO[C@@H]1[C@@H](OC(N)=O)[C@@H](O)[C@H](Oc2ccc3c(O)c(NC(=O)c4ccc(O)c(CC=C(C)C)c4)c(=O)oc3c2C)OC1(C)C | inactive | –
CCCCS(=N)(=O)CCC(N)C(=O)O (configuration not stated) | – | -2.47%
CC(C)NCC(O)c1ccc(NS(C)(=O)=O)cc1 (configuration not stated) | – | -0.874%
CN1CCCC(n2nc(Cc3ccc(Cl)cc3)c3ccccc3c2=O)CC1 (configuration not stated) | inactive | –
CC1CC2C3CCC4=CC(=O)C=C[C@]4(C)[C@@]3(F)[C@@H](O)C[C@]2(C)[C@@]1(O)C(=O)CO (some centres not stated) | – | -2.97%
CC(C)Cn1cnc2c(N)nc3ccccc3c21 | inactive | –
CNCC[C@H](Oc1cccc2ccccc12)c1cccs1 | inactive | –
OCc1ccc(-c2nn(Cc3ccccc3)c3ccccc23)o1 | – | -13.7%
CC1=C(C(=O)O)N2C(=O)[C@@H](NC(=O)C(N)c3ccccc3)[C@H]2SC1 (some centres not stated) | – | -2.25%
Cc1ccc(S(=O)(=O)N[C@@H](Cc2ccccc2)C(=O)CCl)cc1 | – | -7.71%
